# Results filed as inconclusive are left out. Calls of active or inactive are those of the source. The call rests on the fitted dose curve; in most records, active means well fitted cell-killing curve with a large enough effect; inconclusive means small, poorly fitted or top-dose-only effect, or effect the other way; inactive means no such curve, though single readings can be large or run the other way.
# Test: Quantitative highthroughput screen to assess conditional lethalithy of SEM cells grown in Human Plasma-Like Medium with dialyzed fetal bovine serum (HPLM+ds) (AID 1963882); further: nearly all actives have a fitted effect of over 35% in size
# Settings: SEM B-ALL cells in HPLM+ds, CellTiter-Glo viability, 48 h; series mostly up to 45.8 µM
# Text: Assay Provider: Jason Cantor Ph.D.
# Department of Biochemistry
# University of Wisconsin-Madison, Madison, WI, USA
# Chemical screening studies have identified drug sensitivities across hundreds of cancer cell lines but most putative therapeutics fail to translate. Discovery and development of drug candidates in models that more accurately reflect nutrient levels in human blood is a major challenge. Here we performed high-throughput screens in conventional versus Human Plasma-Like Medium (HPLM) to identify compounds that were "missed" when screening using the artificial culture condition. Sets of conditional anticancer compounds spanned phases of clinical development and included non-oncology drugs were assessed. […] We also traced conditional phenotypes for several chemotherapeutics to availability of HPLM-specific metabolites and confirmed others for compounds whose reported targets are encoded by nonessential genes. Our findings establish generalizable strategies for exploiting conditional lethality in HPLM to reveal therapeutic candidates and mechanisms of action in cancer cells.
# Described herein are the results of each viability screens against three cell lines: NOMO1 (an acute myeloid leukemia cell line); P12-Ichikawa (a T-cell acute lymphoblastic leukemia); and SEM (a B-cell ALL). Each assay was screened using 3 different cell culture media: homemade human plasma-Like medium with 10% dialyzed fetal bovine serum (HPLM+ds); RPMI1640 with 10% untreated FBS and 5mM glucose (RPMI+s); and RPMI1640 with 10% dialyzed fetal bovine serum and 5 mM glucose (RPMI+ds).
# PROTOCOL TABLE (as described by Inglese J, Shamu CE and Guy RK. 2007)
# SEQUENCE No. (e.g., 1, 2, 3, etc.); […] (e.g., Cells, Incubation, Reagent, etc.); VALUE and DESCRIPTION.
# 1; Cells; 5 uL; white, solid bottom 1536-well Greiner assay plate.
# 2; Compounds; 23 nL; Kalypsis pin tool (Wako USA) equipped with a 1536-well pin head to transfer to the assay plates.
# 3; Incubation; 48 hours; 37C incubation.
# 4; Reagent; 3 uL; CellTiter Glo (Promega).
# 5; Incubation; 5 min, room temperature
# 6; Detection; Luminescence, Viewlux PerkinElmer.
# NOTES (numbers refer to Sequence numbers above)
# 1. Briefly, 5 ul of cell reagent was dispensed using a Multidrop Combi Dispenser. The NOMO1 and SEM cells were plated at 500 cells/well and the P12-Ichikawa line at 1000 cells/well.
# 2. After seeding the cells, 23 nL of MIPE 4.1 library compounds (in DMSO) were added to each plate using a Kalypsys 1536 Pintool dispenser. Bortezomib at final concentration of […] and DMSO were added to each plate as positive and negative controls respectively. For each screen, MIPE 4.1 compounds were added over an eleven-point concentration range […] in 3-fold dilutions.
# 3. Each plate was covered with a stainless steel gasketed lid to prevent evaporation and incubated for 48 hour at 37C, 95% relative humidity, and 5% CO2.
# 4-5. Three microliter CellTilter-GloTM luminescent substrate mix (Promega) reagent was added to the assay plate and incubated at room temperature for 5 min.
# 6. The luminescence signal was measured using a ViewLux (PerkinElmer) multiplate reader with a 2 second exposure time per plate. Data for each compound were normalized as percent viability such that measurements for DMSO and the empty well controls in each plate were defined as 100% and 0%, respectively.
# Potency means the concentration at half of the fitted maximal effect.
row,Compound,Potency
1,COCCCN1CCC(NC(=O)c2cc(Cl)c(N)c3c2OCC3)CC1,inactive
2,O=C(NOC[C@H](O)CO)c1ccc(F)c(F)c1Nc1ccc(I)cc1F,7.43 µM (active)
3,Nc1cccc(-c2cc3c(Oc4cccc(O)c4)ncnc3[nH]2)c1,16.6 µM (active)
4,CCN(CC)CCCCNc1ncc2cc(-c3cc(OC)cc(OC)c3)c(NC(=O)NC(C)(C)C)nc2n1,14.8 µM (active)
5,CC(C)(C)NC(=O)[C@H]1CC[C@H]2[C@@H]3CC[C@H]4NC(=O)C=C[C@]4(C)[C@H]3CC[C@]12C,inactive
6,CCOC(=O)c1c(C)n(C)c2ccc(O)cc12,inactive
7,CCC1=C(C)CN(C(=O)NCCc2ccc(S(=O)(=O)NC(=O)NC3CCC(C)CC3)cc2)C1=O (stereo not given),inactive
8,CN1CCN2c3ncccc3Cc3ccccc3C2C1 (stereo not given),inactive
9,N=C(N)c1ccc2cc(OC(=O)c3ccc(N=C(N)N)cc3)ccc2c1,inactive
10,NC(CO)C(=O)NNCc1ccc(O)c(O)c1O (stereo not given),inactive
11,CN1CCc2c(c3ccccc3n2Cc2ccc(C(=O)NO)cc2)C1,11.8 µM (active)
12,CN(C)Cc1cccc(N=C(c2ccccc2)c2c(O)[nH]c3cc(C(=O)N(C)C)ccc23)c1,16.6 µM (active)
13,CC1(O)CC(c2nc(-c3ccc4ccc(-c5ccccc5)nc4c3)c3c(N)nccn23)C1 (stereo not given),2.35 µM (active)
14,c1ccc2c(-c3cnn4cc(-c5ccc(N6CCNCC6)cc5)cnc34)ccnc2c1,2.64 µM (active)
15,CC(C)OC(=O)[C@H](C)N[P@](=O)(OC[C@H]1O[C@@H](n2ccc(=O)[nH]c2=O)[C@](C)(F)[C@H]1O)Oc1ccccc1,4.69 µM (active)
16,CNC1CCCN(c2c(F)cc3c(=O)c(C(=O)O)cn(C4CC4)c3c2OC)C1 (stereo not given),inactive
17,FC(F)(F)c1ccc(Nc2nc3ccc(Oc4ccnc(-c5ncc(C(F)(F)F)[nH]5)c4)cc3[nH]2)cc1,18.7 µM (active)
18,Nc1nc(F)nc2c1ncn2[C@@H]1O[C@H](CO)[C@@H](O)[C@@H]1O,0.0935 µM (active)
19,CNC(=O)c1ccc(Nc2ncc(C(F)(F)F)c(NCc3nccnc3N(C)S(C)(=O)=O)n2)cc1,1.48 µM (active)
20,CC(=O)Nc1cccc(-n2c(=O)n(C3CC3)c(=O)c3c(Nc4ccc(I)cc4F)n(C)c(=O)c(C)c32)c1,2.35 µM (active)

row,Compound,Potency
1,OC(CN1CCN(c2cccc(Cl)c2)CC1)C(c1ccccc1)c1ccccc1 (stereo not given),0.833 µM (active)
2,Cc1ccc2c(c1)C(=O)[C@]1(O)CCN(c3ccccc3)C1=N2,inactive
3,CC[C@H](CC[C@@H](C)[C@H]1CC[C@H]2[C@@H]3CC=C4C[C@@H](O)CC[C@]4(C)[C@@H]3CC[C@]12C)C(C)C,inactive
4,CC[C@H](NC(C)C)[C@H](O)c1ccc(O)c2[nH]c(=O)ccc12,inactive
5,CCOC(=O)N1CCC(=C2c3ccc(Cl)cc3CCc3cccnc32)CC1,inactive
6,CC(=O)NC[C@H]1CN(c2ccc(N3CCOCC3)c(F)c2)C(=O)O1,inactive
7,O=C1NC(=O)C(=Cc2ccc(-c3ccc(F)cc3O)o2)S1,inactive
8,CC1(C)NC(=O)N(c2ccc([N+](=O)[O-])c(C(F)(F)F)c2)C1=O,inactive
9,COc1cc([C@@H]2c3cc4c(cc3[C@@H](O[C@@H]3O[C@@H]5CO[C@@H](C)O[C@@H]5[C@H](O)[C@@H]3O)[C@H]3COC(=O)[C@H]23)OCO4)cc(OC)c1O,0.526 µM (active)
10,CC(C)[C@@H](CS(=O)(=O)C(C)C)N1C(=O)[C@@](C)(CC(=O)O)C[C@H](c2cccc(Cl)c2)[C@H]1c1ccc(Cl)cc1,4.17 µM (active)
11,COC[C@H](NC(=O)c1cnc(C)s1)C(=O)N[C@@H](COC)C(=O)N[C@@H](Cc1ccccc1)C(=O)[C@@]1(C)CO1,0.0935 µM (active)
12,CCOc1cc2ncc(C#N)c(Nc3ccc(OCc4ccccn4)c(Cl)c3)c2cc1NC(=O)C=CCN(C)C,0.332 µM (active)
13,OC[C@H]1O[C@@H](Oc2ccc(O)cc2)[C@H](O)[C@@H](O)[C@H]1O,inactive
14,Cc1cn([C@H]2C[C@H](N=[N+]=[N-])[C@@H](CO)O2)c(=O)[nH]c1=O,inactive
15,CC1(C)[C@H]2CC[C@]3(C)[C@@H](C(=O)C=C4[C@@H]5C[C@@](C)(C(=O)O)CC[C@]5(C)CC[C@]43C)[C@@]2(C)CC[C@@H]1O,inactive
16,CCc1cnn2c(NCc3ccc[n+]([O-])c3)cc(N3CCCC[C@@H]3CCO)nc12,0.0743 µM (active)
17,Fc1ccc([C@@H]2CCNC[C@H]2COc2ccc3c(c2)OCO3)cc1,14.8 µM (active)
18,CCCCCCCCCC(=O)N[C@@H](Cc1c[nH]c2ccccc12)C(=O)N[C@H](CC(N)=O)C(=O)N[C@@H](CC(=O)O)C(=O)N[C@@H]1C(=O)NCC(=O)N[C@@H](CCCN)C(=O)N[C@@H](CC(=O)O)C(=O)N[C@H](C)C(=O)N[C@@H](CC(=O)O)C(=O)NCC(=O)N[C@H](CO)C(=O)N[C@@H]([C@@H](C)CC(=O)O)C(=O)N[C@@H](CC(=O)c2ccccc2N)C(=O)O[C@@H]1C,inactive
19,CC1(C)S[C@H]2[C@H](NC(=O)[C@@H](N)c3ccc(O)cc3)C(=O)N2[C@@H]1C(=O)O,16.6 µM (active)
20,CC1(C)CCC2=C(O1)c1ccccc1C(=O)C2=O,26.4 µM (active)

# From PubChem BioAssay (NCATS)
